Assay results as given in the supplement of paper PMC10498489.
Screen size: about 2,300 compounds; about 330 (14%) showed activity.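 Rule for the calls: active = median modified Z-score above 1.96; inactive = 1.96 or below.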 Not all results are given here.

Tested on: HepG2 Srxn1-GFP reporter cells (+30 nM CDDO-Me)
Experiment: Srxn1-GFP intensity median modified Z-score relative to plate median; higher = stronger NRF2 / oxidative stress reporter activation, active = hit call of the paper
Conditions: 10 µM; exposure time: 24h
Outline: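 HepG2 Srxn1-GFP BAC reporter cells were seeded at 20,000 per well in 96-well plates and co-exposed for 24 h to compound at 10 μM and an NRF2 activator at 30 nM, with DMSO at ≤0.1%, in three replicate plates. Cells were fixed with formaldehyde, stained with Hoechst and imaged by confocal microscopy, and cytoplasmic GFP was measured per cell, with images holding under 100 cells discarded. The reported value is the median over replicates of each plate's modified Z-score of GFP intensity. For this score, scaling used 1.4826 × median absolute deviation.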

| SMILES | Srxn1-GFP intensity median modified Z-score |
| --- | --- |
| COc1ccc(-c2cc(C(F)F)nn2-c2ccc(S(N)(=O)=O)cc2)cc1F [euspeclibcmpd724] | 0.694 (inactive) |
| COc1cc2c(cc1OC)C1(O)C(=O)c3ccc(O)c(C(=O)O)c3OC1CO2 (stereo not drawn) [euspeclibcmpd1511] | -0.131 (inactive) |
| C[N+](C)(C)C[C@H](O)CC(=O)O [euspeclibcmpd2087] | -0.18 (inactive) |
| O=C(O)CCCCC1SCC2NC(=O)NC21 (stereo not drawn) [euspeclibcmpd513] | -0.118 (inactive) |
| Cc1onc(-c2ccccc2)c1C(=O)NC1C(=O)N2C1SC(C)(C)C2C(=O)O (stereo not drawn) [euspeclibcmpd2397] | -0.382 (inactive) |
| C=CC1=C(C)c2cc3[nH]c(cc4[nH]c(cc5nc(cc1n2)=C(C)C5=CCC(=O)O)c(CCC(=O)O)c4C)c(C)c3=CC [euspeclibcmpd1059] | 0.562 (inactive) |
| COc1cc2[nH]c(N(C)CCCNC(=O)C3CCCO3)nc(=N)c2cc1OC (stereo not drawn) [euspeclibcmpd2275] | -0.081 (inactive) |
| O=c1cc(-c2ccccc2)oc2c(O)c(O)ccc12 [euspeclibcmpd2237] | 4.14 (active) |
| CC(C)Cn1cnc2c(=N)[nH]c3ccccc3c21 [euspeclibcmpd542] | -0.55 (inactive) |
| COc1cc(OC)c2c(=O)c(OC)c(-c3ccccc3)oc2c1 [euspeclibcmpd1625] | 1.58 (inactive) |
| CC(C)=CCC/C(C)=C/CC/C(C)=C/CO [euspeclibcmpd2192] | 1.35 (inactive) |
| S=C1SCN(Cc2ccccc2)CN1Cc1ccccc1 [euspeclibcmpd1200] | 10 (active) |
| CC(C)=CCCC1(C)C=Cc2c(O)c3c(c(CC=C(C)C)c2O1)OC12C(=CCCC1C(C)(C)O[C@@]2(C=CC(C)C(=O)O)C(=O)O)C3=O (stereo partly drawn) [euspeclibcmpd1701] | 6.67 (active) |
| OC[C@H](O)C(O)[C@@H](O)CO [euspeclibcmpd2128] | -0.222 (inactive) |
| CC1(O)CCOC(=O)C1 (stereo not drawn) [euspeclibcmpd1666] | -0.384 (inactive) |
| CCOC(=O)OC(C)OC(=O)C1N2C(=O)C(NC(=O)C(N)c3ccccc3)C2SC1(C)C (stereo not drawn) [euspeclibcmpd983] | 0.627 (inactive) |
| O=C(O)c1ccccc1Nc1cccc(C(F)(F)F)c1 [euspeclibcmpd370] | 2.94 (active) |
| NC(COCc1ccccc1)C(=O)O (stereo not drawn) [euspeclibcmpd2285] | -0.141 (inactive) |
